Measurements published in PubChem BioAssay (NCI).
The panel holds about 79,000 compounds, 15% with a hit somewhere; the sample as a whole holds those more often. Calls of active or inactive are those of the source. Rule as the data show it: active = growth inhibition above about 70%; inactive = the rest. Where a SMILES comes first, the peptide text is derived from it. The star is where a group is joined. Cbz = O=C(OCc1ccccc1)*

Assays:
[1] = NCI Yeast Anticancer Drug Screen. Data for the rad50 strain (AID 155);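 also: 0% = growth of vehicle-only cultures of the same strain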; settings: S. cerevisiae rad50 strain growth inhibition; at 50.0 µM; hits give high values
Summary of the method: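 Cells are treated with compound, grown, and their growth is then scored against vehicle-only cultures of the same repair-deficient yeast strain.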

[2] = NCI Yeast Anticancer Drug Screen. Data for the mec2-1 strain (AID 157); settings: S. cerevisiae mec2-1 strain, at 50.0 µM, hits give high values
Summary of the method: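 Yeast mec2-1 mutant treated with compound. Readout: growth inhibition vs vehicle controls.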

[3] = NCI Yeast Anticancer Drug Screen. Data for the sgs1 mgt1 strain (AID 161);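 also: 0% = growth of cultures given vehicle only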; settings: S. cerevisiae sgs1 mgt1 strain, at 50.0 µM, hits give high values
Summary of the method: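 Test agents were incubated with a DNA-repair-mutant yeast strain. Growth was then read and compared against vehicle-treated controls.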

[4] = NCI Yeast Anticancer Drug Screen. Data for the cln2 rad14 strain (AID 165);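 also: 0% = growth equal to vehicle treated cultures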; settings: S. cerevisiae cln2 rad14 strain, at 50.0 µM, hits give high values
Summary of the method: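 cln2 rad14 yeast strain; compound exposure; growth inhibition read vs vehicle controls.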

[5] = NCI Yeast Anticancer Drug Screen. Data for the bub3 strain (AID 167); settings: S. cerevisiae bub3 mutant strain, at 50.0 µM, hits give high values
Summary of the method: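 Part of a panel of yeast mutants defective in DNA damage repair or cell cycle regulation. Each strain is grown with compound, and inhibition is calculated relative to solvent-treated cultures.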

[6] = NCI Yeast Anticancer Drug Screen. Data for the mlh1 rad18 strain (AID 175); settings: S. cerevisiae mlh1 rad18 strain growth inhibition; at 50.0 µM; hits give high values
Summary of the method: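 Yeast w/ defined DNA-repair lesions; compound exposure; growth vs vehicle controls → % inhibition.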

Measured: growth inhibition

COCC(C)OC(=O)c1ccccc1 (stereo unspecified)
inactive: [1] 23.8% | [2] -0.8% | [3] -9.9% | [4] -23.4% | [5] -14.9% | [6] 31.9%

CCOC(=O)N1CCN(C(=S)N/N=C(\C)c2cnccn2)CC1
active: [1] 99.3% | [2] 99.5% | [3] 99.5% | [4] 99.5% | [5] 99.5% | [6] 99.3%

CC1(C)[C@@H]2CC[C@](C)(O)[C@H]1C2
inactive: [1] 0.45% | [2] -1.05% | [3] -1.65% | [4] 8.5% | [5] -3.15% | [6] 2.3%

O=[N+]([O-])c1cc([N+](=O)[O-])c2ccccc2c1NS(=O)(=O)c1ccc(Br)cc1
inactive: [1] 7.35% | [2] 18.9% | [3] 36.4% | [4] 0.7% | [5] 36%
active: [6] 70.5%

Fc1cccc(Cl)c1CSc1n[nH]c(C(F)(F)F)n1
inactive: [1] -4.65% | [2] -24.1% | [3] 10.5% | [4] 3.2% | [5] 11.1% | [6] 2.45%

Cc1ccccc1C1(O)c2cccc3cccc(c23)C1(O)c1ccccc1C (stereo unspecified)
inactive: [1] 2.95% | [2] 8.45% | [3] -7.45% | [4] -10.9% | [5] 10.9% | [6] -22.4%

CCc1nc(=S)c2cnn(-c3ccccc3)c2[nH]1
inactive: [1] 16.4% | [2] 1.1% | [3] 11.2% | [4] -33.5% | [5] 8.05% | [6] 23.6%

Cc1cccc(-c2nc(N)nc(N)n2)c1
inactive: [1] 11.8% | [2] -9.45% | [3] -1.05% | [4] 18.6% | [5] 7% | [6] 22.4%

O=C(N/N=C/c1ccccn1)c1ccccc1
inactive: [1] -1.2% | [2] 23.6% | [3] 10.7% | [4] 19.1% | [5] 13.3% | [6] 3.55%

O=CNc1ccc(-c2ccc(NC=O)cc2)cc1
inactive: [1] 27.6% | [2] 4.5% | [3] 7.75% | [4] 13.1% | [5] -12.8% | [6] -6.4%

CCC(C)c1cc(CN(C)C)cc(C(C)CC)c1O (stereo unspecified)
inactive: [1] 13.1% | [2] 1.1% | [3] 16.4% | [4] 13.8% | [5] 3.2% | [6] 9.05%

CC1=C(O)C(=O)C(C2=C(O)C(=O)C(C)=C(O)C2=O)=C(O)C1=O
inactive: [1] 5.3% | [2] -12.4% | [3] 24.4% | [4] 10% | [5] 5.8% | [6] 12.6%

COc1cc(C(=O)O)cc(OC)c1OC(C)=O
inactive: [1] 6.65% | [2] -7% | [3] 3.8% | [4] 9% | [5] -34.7% | [6] -8.65%

CCCCCC(=O)OCCCCCO
inactive: [1] 13.7% | [2] 16.8% | [3] 21.5% | [4] 13.2% | [5] 2.6% | [6] -4.7%

C=C(C)CC(O)CCCCC (stereo unspecified)
inactive: [1] 15.1% | [2] -5.85% | [3] 19.7% | [4] -33.9% | [5] 17.3% | [6] -13.3%

CC=NC(C)(C)C
inactive: [1] -7.25% | [2] -9.15% | [3] -12.3% | [4] -11.8% | [5] 3.3% | [6] -18.9%

COc1ccc(C2(C=O)CN(C)CN2)cc1 (stereo unspecified)
inactive: [1] -7.2% | [2] -3.95% | [3] -14.7% | [4] -21.2% | [5] -13.8% | [6] -7.2%

C=CC(CO)N1CCCCC1 (stereo unspecified)
inactive: [1] -9.15% | [2] 24.6% | [3] -1.05% | [4] -8.9% | [5] -19.2% | [6] 13.9%

CC(=O)[C@H]1CC[C@@H]2[C@]1(C)CC=C1[C@]23C=C[C@]2(C[C@@H](O)CC[C@]12C)C(C(=O)O)C3C(=O)O (stereo partly specified)
inactive: [1] 2.35% | [2] -18% | [3] -39.7% | [4] 4.2% | [5] -13.1% | [6] 7.25%

NC1=NC(=O)C(CC(=O)Nc2ccc([N+](=O)[O-])cc2[N+](=O)[O-])S1 (stereo unspecified)
inactive: [1] -15.2% | [2] -30.3% | [3] 2.3% | [4] 3.3% | [5] 2% | [6] -8.55%

CC(=O)CC(C)(C)NC(=S)NCCO
inactive: [1] 1.2% | [2] -26.5% | [3] 2% | [4] -29.4% | [5] -8.85% | [6] -13.4%

COc1ccc(/C=C2\N=C(c3cccc(Cl)c3)OC2=O)cc1OC
inactive: [1] 14.6% | [2] 4.25% | [3] 18.2% | [4] 12.2% | [5] 6.3% | [6] -7.85%

c1ccc(-c2cnn3c(-c4ccccc4)cnnc23)cc1
inactive: [1] -1.65% | [2] -8.1% | [3] -2.55% | [4] 2.8% | [5] 2.8% | [6] 4.65%

CCC(c1ccc(C(C)=O)c(O)c1)C(CC)c1ccc(C(C)=O)c(O)c1 (stereo unspecified)
inactive: [1] 9.65% | [2] 9.75% | [3] 22.6% | [4] 8.7% | [5] 2.8% | [6] 30.4%

CC(=O)Nc1nc(C)c(CCCOc2ccc([N+](=O)[O-])cc2)c(Cl)n1
inactive: [1] 1.65% | [2] 11.4% | [3] 4% | [4] 1.4% | [5] 27.1% | [6] 12.2%

COc1ccc(/C=N/N2CN(C(C)C(=O)O)C(C)(O)N=C2N)cc1OC (stereo unspecified)
inactive: [1] -14.2% | [2] -33.8% | [3] -20.7% | [4] -8.95% | [5] -25.6% | [6] -50.8%

CC1(C)CC([NH-])(C(=O)O)CC(C)(C)N1O.CC1(C)CC([NH-])(C(=O)O)CC(C)(C)N1O.[Pt+2]
inactive: [1] -5.65% | [2] -8.75% | [3] -6.5% | [4] -45.6% | [5] -1.05% | [6] -23.8%

COc1ccccc1-n1nnc2c(N)nc(N)nc21
inactive: [1] 7.05% | [2] -12.2% | [3] -13.2% | [4] 4.05% | [5] -22.1% | [6] -9.25%

CN(C)c1ccc2c(c1[N+](=O)[O-])Cc1ccccc1-2
inactive: [1] 18.3% | [2] 3.3% | [3] 6.75% | [4] 14.6% | [5] 32.2% | [6] 6.05%

CCCNc1nc(N)[nH]c(=O)c1NC=O
inactive: [1] 2.45% | [2] -9.25% | [3] -6.7% | [4] -12.3% | [5] -15% | [6] -0.85%

O=C(O)C1CCC(=O)N1Cc1csc(-c2ccccc2)n1 (stereo unspecified)
inactive: [1] -23.8% | [2] -19.6% | [3] -1.45% | [4] -19.6% | [5] -7.15% | [6] 2.7%

CCOC(=O)CCC(NC(=O)OCc1ccccc1)C(=O)NC(CCC(=O)OCC)C(=O)OCC (stereo unspecified) (Cbz-Glu(OEt)-Glu(OEt)-OEt; configuration not given here)
inactive: [1] 17.9% | [2] 3.15% | [3] -11.4% | [4] 7.55% | [5] 4.65% | [6] -25.8%

COc1c2occc2c(S(=O)(=O)O)c2ccc(=O)oc12
inactive: [1] -12.5% | [2] 4.05% | [3] 6.45% | [4] 3.75% | [5] -40.6% | [6] 2.7%

CCOc1ccc([N+](=O)[O-])cc1
inactive: [1] -28.8% | [2] 3.9% | [3] -2.65% | [4] -40.2% | [5] -3.5% | [6] -31.9%

CCCc1cc(=O)n(CCCc2ccccc2)c(=O)[nH]1
inactive: [1] -3.85% | [2] 1.25% | [3] 13.4% | [4] -7.75% | [5] 15.2% | [6] 18.4%

O=c1[nH]c2cc([N+](=O)[O-])ccc2nc1/C(=N/Nc1ccccc1)C(O)c1ccc(C(O)/C(=N\Nc2ccccc2)c2cnc3cc([N+](=O)[O-])ccc3n2)cc1 (stereo unspecified)
inactive: [1] -4.05% | [2] -23.9% | [3] -11.4% | [4] 5.25% | [5] -6.45% | [6] -4.3%

O=c1[nH]c2nc3ccccc3c(=O)n2/c1=C/c1ccco1
inactive: [1] 30.2% | [2] 16.8% | [3] 5.5% | [4] 20.2% | [5] 23.1% | [6] 3.95%

CC(=O)NC1c2ccccc2CCC1OC(C)=O (stereo unspecified)
inactive: [1] -16.4% | [2] -8.05% | [3] 22.9% | [4] -1.8% | [5] -8.55% | [6] -34.8%

Cc1ccc(-c2cc(=S)n(-c3ccccc3)c3nc(=S)n(-c4ccccc4)c(N)c23)cc1
inactive: [1] 14.4% | [2] 24.4% | [3] 18.1% | [4] -12.9% | [5] 23.8% | [6] 25.9%

c1ccc2c(c1)ncc1cccn12
inactive: [1] 5.15% | [2] -10.9% | [3] 0.65% | [4] 3.45% | [5] 7.7% | [6] 1.25%

O=C(O)C1CCCCC1O (stereo unspecified)
inactive: [1] -11.6% | [2] 21.1% | [3] -5.25% | [4] 23.3% | [5] 21.4% | [6] 1.3%
